Sm TGR block – inhibitors of Schistosoma mansoni thioredoxin glutathione reductase | Q962Y6 | purified TGR, DTNB reduction, TNB absorbance 405 nm | Potency, µM (series often up to 114 µM), most hits filed as inhibitors | hit rate 3% among 360,000 | AID 485364; also: nearly all actives have a fitted effect of over 60% in size
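TGR 20 nM + NADPH 100 uM (dispensed conc.), cpd preinc 15 min RT; start with NADPH (500 uM addition) then DTNB (15 mM addition). Kinetic TNB absorbance, 405 nm filter. Four-parameter Hill fit across titration.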
AmpC detergent – inhibitors of E. coli AmpC beta-lactamase with detergent. AmpC hydrolysis of nitrocefin, absorbance 480 nm, 0.01% Triton. hit rate 0.041% among 370,000. Potency, µM (highest dose often 114 µM), usual class: inhibitors. AID 485294. P00811; also: nearly all actives have a fitted effect of over 25% in size
Target sequence (P00811 whole entry, looked up): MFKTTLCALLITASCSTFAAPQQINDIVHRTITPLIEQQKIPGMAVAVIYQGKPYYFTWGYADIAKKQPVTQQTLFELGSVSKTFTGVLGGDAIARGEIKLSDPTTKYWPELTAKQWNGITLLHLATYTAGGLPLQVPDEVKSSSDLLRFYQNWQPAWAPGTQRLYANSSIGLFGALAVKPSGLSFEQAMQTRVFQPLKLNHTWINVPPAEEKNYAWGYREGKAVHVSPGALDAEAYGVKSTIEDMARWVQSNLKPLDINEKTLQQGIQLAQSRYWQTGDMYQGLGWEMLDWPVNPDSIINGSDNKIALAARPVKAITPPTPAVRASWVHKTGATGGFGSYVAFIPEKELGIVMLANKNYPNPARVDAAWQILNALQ
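AmpC (5.3 nM in the dispensed reagent) in 20 mM phosphate pH 7.0 with 0.01% (detergent screen) or 0.0001% Triton X-100 was preincubated with compounds for 15 min at room temperature. Nitrocefin was then added from an 800 uM solution, and hydrolysis was followed at 480 nm.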
RE007 growth inh – less growth of the S. pombe RE007 Vpr strain; S. pombe RE007 Vpr strain, BacTiter-Glo ATP luminescence, 24 h; Potency, µM (titrated, usually from 92.2 µM), most hits filed as inhibitors; hit rate 0.21% among 360,000; active = well fitted falling curve with a large enough effect; inconclusive = small, poorly fitted or top-dose-only effect; inactive = no such curve, though single readings can be large or run the other way; also: nearly all actives have a fitted effect of over 50% in size
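Fission yeast RE007 carrying one integrated HIV-1 vpr copy, seeded at OD 0.01 in PMG+AL medium with 23 nL pinned compound. Grown 24 h at 30 degrees; viability read by BacTiter-Glo luminescence after 5 min.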
AmpC no deterg – inhibitors of E. coli AmpC beta-lactamase without detergent | P00811 | AmpC nitrocefin hydrolysis, absorbance 480 nm, 0.0001% Triton | Potency, µM (series often up to 57.1 µM), most hits filed as inhibitors | hit rate 0.52% among 330,000; also: nearly all actives have a fitted effect of over 20% in size
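AmpC (5.3 nM in the dispensed reagent) in 20 mM phosphate pH 7.0 with 0.01% (detergent screen) or 0.0001% Triton X-100 was preincubated with compounds for 15 min at room temperature. Nitrocefin was then added from an 800 uM solution, and hydrolysis was followed at 480 nm.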
AMA1-RON2 inh – AMA1-RON2 (P. falciparum) interaction inhibition; AlphaScreen AMA1-biotinylated RON2 peptide binding; Potency, µM (doses to about 58.2 µM), usual class: inhibitors; hit rate 0.2% among 360,000; also: nearly all actives have a fitted effect of over 45% in size
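AMA1 (3D7) with his tag at 25 nM final met compounds first, then biotinylated RON2 peptide at 25 nM; detection used donor plus acceptor beads, 10 µg/mL apiece, read by AlphaScreen after 30 min at room temperature.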
Of the large screens only hits and unclear results are named; the others gave an inactive call. Hits are enriched below; roughly 3.2% of the tested compounds scored in any of these assays. Unless noted, calls follow the shape of the dose curve; as a rule, active = well fitted curve in the direction sought with a large enough effect; inconclusive = small, poorly fitted or top-dose-only effect, or another doubt; inactive = no such curve, though single readings can be large; an effect the other way counts as inactive or inconclusive.

COc1ccc(C2=NC(c3ccccc3)CO2)cc1 (centres undefined)	none (no result: RE007 growth inh, AMA1-RON2 inh)
COc1ccc2[nH]c3c(c2c1)CCNC3c1ccc([N+](=O)[O-])o1 (centres undefined)	Sm TGR block 0.89µM (no result: RE007 growth inh)
NS(=O)(=O)c1ccc(NC(=S)Nc2ccc(C(=O)N3CCCCC3)cc2)cc1	Sm TGR block 45µM
CCOc1ccccc1NC(=O)CSc1nc2c(oc3ccccc32)c(=O)n1C(C)C	none (no result: RE007 growth inh, AmpC no deterg, AMA1-RON2 inh)
O=C(c1ccc(CS(=O)(=O)c2ccccc2)o1)N1CCOCC1	Sm TGR block 40µM
CC(=O)OCC1=C(C(=O)O)N2C(=O)C(NC(=O)C(C)Cn3cc(Cl)cn3)C2SC1 (centres undefined)	Sm TGR block 28µM, AmpC detergent inconclusive
Cc1cccc(C(=O)Nc2cccc(NC(=O)c3ccccc3)c2)c1	AmpC no deterg 22µM
O=C(COC(=O)Cn1nnc(-c2ccccc2)n1)Nc1cc(F)ccc1F	none (no result: Sm TGR block, AmpC detergent)
CCCCCCCCSC1=CC(=O)C(OC)=C(OC)C1=O	AMA1-RON2 inh 7.9µM (no result: Sm TGR block, AmpC detergent, AmpC no deterg)
NC(=O)C1=C[C@H](c2ccc3c(c2)OCO3)C[C@H](OCc2ccc(CO)cc2)O1	Sm TGR block 56µM
O=C(Cn1nnc(-c2ccccc2)n1)c1ccccc1	AmpC detergent inconclusive
CCOc1ccc(N2C(=O)CC(NCCc3ccc(S(N)(=O)=O)cc3)C2=O)cc1 (centres undefined)	none
Cc1nc(SCC(=O)Nc2ccc(Cl)cc2C(F)(F)F)[nH]c(=O)c1Cc1ccccc1	none (no result: RE007 growth inh, AmpC no deterg, AMA1-RON2 inh)
COc1c(C)cc(Br)cc1C(=O)NC(=S)Nc1ccc(Cl)c(C(=O)O)c1	none
O=C(NCc1ccc(F)cc1)C(c1ccccc1)c1ccccc1	none
CCN1CCN(C(c2cccs2)C(C)NC(=O)c2ccccc2F)CC1 (centres undefined)	none
Cc1cc(N2CCC(C)CC2)nc2ccc(NC(=O)/C=C/c3cccc(Cl)c3)cc12	none (no result: RE007 growth inh, AmpC no deterg, AMA1-RON2 inh)
CCN1CCN(C(c2cccs2)C(C)NC(=O)NC2CCCCC2)CC1 (centres undefined)	AmpC detergent inconclusive, AmpC no deterg 45µM
COCCn1nnnc1C(c1ccc(O)c(OC)c1)N1CCc2ccccc2C1 (centres undefined)	Sm TGR block 0.35µM
CC(NC(=O)CN1C(=O)COc2ccc(Cl)cc21)c1ccccc1 (centres undefined)	none (no result: RE007 growth inh, AmpC no deterg, AMA1-RON2 inh)
COc1ccc(NC(=O)CCS(=O)(=O)c2nc(-c3ccc4c(c3)OCO4)cc(C(F)(F)F)n2)cc1	Sm TGR block 79µM (no result: RE007 growth inh, AmpC no deterg, AMA1-RON2 inh)
O=C(/C=C/c1ccco1)N1CCN(S(=O)(=O)c2ccc(F)c(F)c2F)CC1	Sm TGR block 5µM, AmpC detergent inconclusive
CCN(C(=O)CSc1nnc(-c2cc(OC)c(OC)c(OC)c2)o1)c1ccccc1	Sm TGR block 20µM (no result: RE007 growth inh, AmpC no deterg, AMA1-RON2 inh)
O=C1CSC(=S)N1/N=C/C=C/c1ccccc1	Sm TGR block 16µM, AmpC detergent inconclusive, AmpC no deterg inconclusive
CCOc1ccc(C(=O)NCC(c2ccco2)S(=O)(=O)c2cccs2)cc1 (centres undefined)	Sm TGR block 5.6µM (no result: RE007 growth inh, AmpC no deterg, AMA1-RON2 inh)
Cc1ccc(Cl)cc1N1CCN(CCCNc2ncnc3onc(-c4ccc(Cl)cc4)c23)CC1	none (no result: RE007 growth inh, AmpC no deterg, AMA1-RON2 inh)
CCOC(=O)c1ccc(NC(=O)C2Cc3ccccc3C(=O)O2)cc1 (centres undefined)	none (no result: RE007 growth inh, AmpC no deterg, AMA1-RON2 inh)
COc1cccc2oc(-c3ccco3)cc(=O)c12	Sm TGR block 7.9µM, AmpC detergent inconclusive
N#Cc1cc(Sc2ccccn2)c([N+](=O)[O-])cc1C#N	Sm TGR block 35µM
COC(=O)c1sc(C(=O)OC)c(C(=O)OC)c1C(=O)OC	none
CCc1ccccc1NC(=O)C(=O)NCCCN1CCOCC1	none (no result: RE007 growth inh, AmpC no deterg, AMA1-RON2 inh)
